# What was measured:
# Conditions in all cases: Compound Concentration (nM):1000
# GRK1 = tested on: GRK1
# GRK2 = tested on: T1, GRK2
# T1 construct: gene ADRBK1
# GRK3 = tested on: T2, GRK3
# T2 construct: gene ADRBK2
# GRK4 = tested on: GRK4
# GRK7 = tested on: GRK7
# GSK3A = tested on: GSK3A
# GSK3B = tested on: GSK3B
# HASPIN = tested on: T3, HASPIN
# T3 construct: gene GSG2
# HCK = tested on: HCK
# HIPK1 = tested on: HIPK1
# HIPK2 = tested on: HIPK2
# HIPK3 = tested on: HIPK3
# HIPK4 = tested on: HIPK4
# HPK1 = tested on: T4, HPK1
# T4 construct: gene MAP4K1
# HUNK = tested on: HUNK
# ICK = tested on: ICK
# IGF1R = tested on: IGF1R
# IKK-alpha = tested on: T5, IKK-alpha
# T5 construct: gene CHUK
# IKK-beta = tested on: T6, IKK-beta
# T6 construct: gene IKBKB
# IKK-epsilon = tested on: T7, IKK-epsilon
# T7 construct: gene IKBKE
# 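Further: KINOMEscan scanMAX binding as percent activity remaining versus control; lower means stronger binding.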
Structure (SMILES),Percent Control (GRK1),Percent Control (GRK2),Percent Control (GRK3),Percent Control (GRK4),Percent Control (GRK7),Percent Control (GSK3A),Percent Control (GSK3B),Percent Control (HASPIN),Percent Control (HCK),Percent Control (HIPK1),Percent Control (HIPK2),Percent Control (HIPK3),Percent Control (HIPK4),Percent Control (HPK1),Percent Control (HUNK),Percent Control (ICK),Percent Control (IGF1R),Percent Control (IKK-alpha),Percent Control (IKK-beta),Percent Control (IKK-epsilon)
CCS(=O)(=O)c1ccc(OC)c(Nc2ncc(-c3cccc(F)c3)o2)c1 [GW621970X],100%,100%,100%,100%,100%,94%,91%,79%,32%,82%,87%,79%,74%,100%,100%,100%,100%,100%,100%,98%
COc1cc(N2CCN(C(C)C)CC2)ccc1Nc1nc(Nc2ccc(F)cc2C(=O)NC[C@@H](O)CO)c2cc[nH]c2n1 [GSK1392956A],91%,100%,67%,94%,93%,100%,98%,86%,100%,15%,23%,44%,1.4%,86%,83%,100%,9.8%,100%,97%,78%
COc1cc2ncnc(Nc3ccc4c(cnn4Cc4ccccc4)c3)c2cc1OC.Cl [GW282449A],100%,100%,100%,100%,100%,100%,100%,99%,21%,100%,100%,100%,100%,100%,92%,100%,100%,100%,100%,100%
NS(=O)(=O)c1ccc(Nc2ncc(-c3ccccc3)o2)cc1 [GW572399X],100%,100%,100%,100%,100%,99%,83%,100%,100%,100%,72%,75%,100%,100%,92%,89%,100%,90%,100%,78%
NS(=O)(=O)c1ccc(N/N=C2\C(=O)Nc3ccc(C(=O)NCc4ccncc4)cc32)cc1 [GW300657X],69%,86%,76%,100%,83%,27%,35%,54%,100%,19%,9.9%,12%,81%,70%,86%,15%,95%,86%,83%,42%
C/C(Nc1ccc(S(N)(=O)=O)cc1)=C1/C(=O)Nc2ccccc21 [GW335962X],85%,98%,100%,100%,97%,90%,97%,33%,79%,79%,93%,97%,84%,100%,100%,92%,95%,92%,100%,63%
CCc1ccc(Oc2nccc(-c3c(-c4ccc(F)cc4)ncn3C3CCNCC3)n2)cc1 [SB-242719],92%,94%,90%,100%,100%,97%,100%,86%,99%,80%,92%,100%,100%,54%,86%,100%,97%,99%,100%,56%
CN1CCN(C(=O)c2ccc(NC(=O)Nc3ccc(N(C)c4ccnc(Nc5ccc(CS(C)(=O)=O)cc5)n4)cc3)cc2)CC1.Cl [GW830263A],100%,100%,97%,4.5%,100%,100%,95%,92%,100%,72%,77%,71%,74%,2.6%,35%,44%,100%,90%,70%,38%
O=C1Nc2ccc(C(=O)c3ccco3)cc2C1=Cc1cc(Cl)c(O)c(Cl)c1 [GW406108X],60%,100%,97%,100%,65%,67%,69%,2.2%,98%,11%,5.3%,5.4%,59%,96%,46%,68%,100%,96%,100%,30%
COC(=O)Nc1nc2ccc(Oc3ccc(NC(=O)Nc4cc(C(F)(F)F)ccc4F)cc3)cc2s1.Cl [GW693917A],81%,91%,71%,100%,84%,100%,99%,76%,51%,87%,88%,94%,10%,51%,100%,78%,100%,86%,100%,71%
CN(C)c1cc2c(Nc3ccc4c(cnn4Cc4ccccc4)c3)ncnc2cn1 [GW282974X],78%,100%,86%,100%,97%,98%,100%,82%,57%,78%,90%,100%,79%,100%,100%,90%,100%,92%,100%,76%
Nc1ncnc2occ(-c3ccc(NC(=O)Nc4cc(C(F)(F)F)ccc4F)cc3)c12 [GW770249X],100%,100%,98%,100%,100%,23%,100%,100%,74%,51%,73%,29%,0%,16%,97%,100%,100%,18%,75%,69%
COc1cc(C)c(N(C)C(=O)CN(C)C)cc1Nc1nc(Nc2cccc(F)c2C(N)=O)c2cc[nH]c2n1 [GSK2219385],69%,100%,80%,100%,70%,100%,100%,41%,100%,71%,100%,100%,100%,100%,100%,89%,7.7%,100%,100%,61%
Cl.O=C(Nc1ccc(Oc2ccc3[nH]c(NC(=O)c4ccco4)nc3c2)cc1)Nc1cc(C(F)(F)F)ccc1F [GW683134A],100%,100%,100%,100%,100%,100%,88%,100%,41%,100%,100%,100%,16%,44%,63%,100%,100%,24%,88%,100%
Cl.O=S1CCN(Cc2ccc(-c3ccc4ncnc(Nc5ccc(OCc6ccccc6)c(F)c5)c4c3)o2)CC1 [GW576924A],98%,100%,100%,100%,100%,100%,100%,96%,100%,100%,100%,97%,100%,95%,100%,100%,100%,100%,94%,100%
Cl.O=C(O[C@H]1CN[C@H](C#Cc2cc3ncnc(Nc4ccc5c(cnn5Cc5ccccc5)c4)c3s2)C1)N1CCOCC1 [GSK200398A],86%,100%,80%,100%,84%,93%,90%,93%,100%,91%,77%,92%,92%,100%,100%,96%,97%,100%,100%,100%
COc1ccc(COc2ccc(Cc3cnc(N)nc3N)cc2OC)cc1 [GW632580X],93%,97%,93%,100%,100%,95%,95%,88%,90%,100%,94%,100%,100%,100%,72%,99%,91%,94%,100%,86%
COc1cc2ncn(-c3cc(O[C@H](C)c4ccccc4Cl)c(C(N)=O)s3)c2cc1OC [GSK237701A],100%,95%,97%,18%,99%,85%,97%,94%,64%,68%,84%,93%,99%,26%,100%,91%,97%,83%,92%,81%

# Source: publication PMC7826789 (International Journal of Molecular Sciences, 2021)
